# Source: PubChem BioAssay (Tox21)
# Inconclusive results are not listed. Where a call stands in place of a potency, no number is given. Calls of active or inactive are those of the source. Calls follow the shape of the dose curve; as a rule, active = well fitted activation curve with a large enough effect in the signal ratio in the repeat runs, with a control signal flat (not every such curve was filed as active); inconclusive = weak or mixed curves; inactive = flat fitted curve, though single readings scatter; the % refers to the signal ratio.
# Assay: qHTS assay for small molecule activators of the heat shock response signaling pathway (AID 743210)
# Details: HeLa HSE-bla reporter, beta-lactamase ratio, 5 h; series mostly up to 62.6 µM
# Excerpt: U.S. Tox21 Program National Center for Advancing Translational Sciences [NCATS] NIH Chemical Genomics Center [NCGC] U.S. Environmental Protection Agency [EPA] National Institutes of Environmental Health Sciences [NIEHS] National Toxicology Program [NTP] U.S. Food and Drug Administration [FDA] Tox21 Assay Overview: Various chemicals, environmental and physiological stress conditions may lead to the activation of heat shock response/ unfolded protein response (HSR/UPR). There are three heat shock transcription factors (HSFs) (HSF-1, -2, and -4) mediating transcriptional regulation of the human HSR. To identify the compounds that activate HSR signaling, HSE-bla HeLa cell line (Invitrogen, Carlsbad, CA, USA) containing a beta-lactamase reporter gene under the control of the heat shock response elements was used to screen the Tox21 10K compound library.
# Tox21 Assay Protocol Summary: The CellSensor HSE-bla HeLa cells (Invitrogen, Carlsbad, CA, USA) were dispensed at 1500 cells/6uL/well into 1536-well black wall/clear bottom plates using a Multidrop combi (Thermo Fisher Scientific, Waltham, MA) dispenser. After the assay plates were incubated at 37 C and 5% CO2 overnight, 23 nL of compounds dissolved in DMSO, positive controls or DMSO only was transferred to the assay plate by a Pintool station (Kalypsys, San Diego, CA). The plates were incubated at 37 C for 5 h. After 1 uL of LiveBLAzerTM B/G FRET substrate was added using a Flying Reagent Dispenser (Beckman Coulter, Indianapolis, IN, USA), the plates were incubated at room temperature for 2.5 h, and fluorescence intensity was measured by an Envision plate reader (PerkinElmer, Shelton, CT).
# Potency is read from the fitted curve at half-maximal effect.
row,SMILES,Potency
1,CCc1cccc(C)c1,inactive
2,CCO[Si](CCCSSSSCCC[Si](OCC)(OCC)OCC)(OCC)OCC,inactive
3,COC(=O)CC#N,inactive
4,COCC(=O)O[C@]1(CCN(C)CCCc2nc3ccccc3[nH]2)CCc2cc(F)ccc2[C@@H]1C(C)C,inactive
5,CCN(CC)CCCN(c1ccccc1)C1Cc2ccccc2C1,inactive
6,CCCCCCCCCCCCCCNCCO,inactive
7,CCCCCCCCCC(=O)N(C)C,inactive
8,Cc1cccc(Br)c1,inactive
9,CC(CN(C)C)CN1c2ccccc2CCc2ccccc21 (stereo not given),inactive
10,CCN1CCN(c2cc(-c3ccc(F)cc3)c3c(n2)CCCCCC3)CC1,inactive
11,NC1(c2ccc(-c3nc4ccn5c(=O)[nH]nc5c4cc3-c3ccccc3)cc2)CCC1,inactive
12,CCN(CC)CCNc1ccc(CO)c2sc3ccccc3c(=O)c12,inactive
13,Nc1cc(Cl)c([N+](=O)[O-])cc1O,inactive
14,COc1cccc(CCc2ccccc2OCC(CN(C)C)OC(=O)CCC(=O)O)c1 (stereo not given),inactive
15,c1ccc(Nc2cccc3ccccc23)cc1,inactive
16,CCCN(CCc1cccs1)[C@H]1CCc2c(O)cccc2C1,inactive
17,C[Si](C)(C)Cl,inactive
18,O=C1OC(=O)c2cccc3cccc1c23,inactive
19,C[C@]12CC[C@H]3C(=CCc4cc(O)ccc43)[C@@H]1CCC2=O,inactive
20,C=C(C)C(=O)OCCC[Si](Cl)(Cl)Cl,inactive

row,SMILES,Potency
1,CCCCCCCC/C=C\CCCCCCCC(=O)OCCOC(=O)CCCCCCC/C=C\CCCCCCCC,inactive
2,Cc1occc1SSc1ccoc1C,23.6 µM (active)
3,CC(C)=C1CC[C@@H](C)CC1=O,inactive
4,CC(=O)Oc1ccc(C2(c3ccc(OC(C)=O)cc3)C(=O)Nc3ccccc32)cc1,inactive
5,Cc1ccc(CCn2c3c(c4cc(Cl)ccc42)CN(C)CC3)cn1,inactive
6,C[C@H]1O[C@@H](O[C@H]2[C@@H](O)C[C@H](O[C@H]3[C@@H](O)C[C@H](O[C@H]4CC[C@@]5(C)[C@H](CC[C@@H]6[C@@H]5C[C@@H](O)[C@]5(C)[C@@H](C7=CC(=O)OC7)CC[C@]65O)C4)O[C@@H]3C)O[C@@H]2C)C[C@H](O)[C@@H]1O,inactive
7,Cc1ccc(N)cc1O,inactive
8,O=C(c1ccccc1)c1cc(Cl)ccc1O,inactive
9,CC(=O)Oc1ccc(C2(c3ccc(OC(C)=O)cc3)Oc3ccccc3NC2=O)cc1,inactive
10,Cc1ccc2ccc3cccc4ccc1c2c34,inactive
11,CN(C)CCCN1c2ccccc2Sc2ccc(C(F)(F)F)cc21,inactive
12,CCCCN(CCCC)CCC(O)c1cc2c(Cl)cc(Cl)cc2c2cc(C(F)(F)F)ccc12 (stereo not given),inactive
13,Cc1nc(Nc2ncc(C(=O)Nc3c(C)cccc3Cl)s2)cc(N2CCN(CCO)CC2)n1,inactive
14,CCOC(=O)[C@@](C)(N)Cc1ccc(O)c(O)c1,inactive
15,CCCCCCCCCCCCCCCC,inactive
16,CC(C(O)c1ccccc1)N(C)CCOC(c1ccccc1)c1ccccc1 (stereo not given),inactive
17,CCCCNc1c(C(=O)OCC)c(C)nc2c1cnn2CC,inactive
18,NCCCCCCNCCCCCCN,inactive
19,COc1cc(C(=O)NS(=O)(=O)c2ccccc2C)ccc1Cc1cn(C)c2ccc(NC(=O)OC3CCCC3)cc12,inactive
20,CC(COC(=O)c1ccccc1)OC(=O)c1ccccc1 (stereo not given),inactive
